# IL-1B inflam inh: inhibitors of inflammasome signaling (IL-1 beta secretion) | THP-1 LPS/ATP IL-1B secretion, AlphaLISA, 16 h; stronger effect = lower value | activity change, % at 57.5 µM | actives 4.7% (n = 360,000); in the data active = activity change below about -50%; inconclusive = mostly about -30% to -49%
#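 Secreted IL-1B measured by AlphaLISA bead assay after 16 h compound exposure of THP-1 cells; compounds (final up to 57.5 uM) added 1 h before LPS (250 ng/mL) and ATP (1.25 mM) stimulation; lower signal means less secretion.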
# HT1080 IDH1KD tx: HT-1080 IDH1 knockdown cell toxicity (counter line); Potency, µM (doses to about 46.1 µM), inactives show at the highest dose activity, negative = toxicity, usual class: cytotoxic; AID 686971; HT-1080 IDH1 knockdown viability, ATP luminescence, 48 h; actives 2% (n = 360,000);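 also: potency is read from the fitted curve at half-maximal effect; 0% = DMSO wells and -100% = cell-free medium wells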
#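 Viability of IDH1-knockdown HT-1080 fibrosarcoma cells was assessed by CellTiter-Glo after 48 h at 37 °C with titrated compound; concentration-effect curves were classified by fit quality and response size.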
# DT40 TDP1 no CPT: qHTS for Inhibitors of human tyrosyl-DNA phosphodiesterase 1 (TDP1): qHTS in cells in absence of CPT; DT40 Tdp1-/- hTDP1 cells, no CPT, ATP luminescence, 48 h; Potency, µM (top dose mostly 46.2 µM), for the others: top-dose activity change, negative = growth inhibition, hits mostly inhibitors; actives 15% (n = 420,000); AID 686978, 2013; also: potency is read from the fitted curve at half-maximal effect; nearly all actives have a fitted effect of over 55% in size
#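 Chicken DT40 Tdp1-/- cells stably complemented with human TDP1 were seeded at 400 cells/well with DMSO in place of 20 nM camptothecin. After compound pinning, cells grew at least 48 hr at 37 °C; viability read by CellTiter-Glo luminescence.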
# TDP1 cell CPT: growth inhibition of DT40 Tdp1-/-;hTDP1 cells with camptothecin (screen for TDP1 inhibitors); chicken DT40 Tdp1-/-;hTDP1 cells + 20 nM CPT, ATP luminescence, 48 h; actives 12% (n = 420,000); AID 686979; Potency, µM (top dose mostly 46.2 µM), for the others: at the top dose activity change, negative = growth inhibition, hits mostly inhibitors; also: potency is read from the fitted curve at half-maximal effect; nearly all actives have a fitted effect of over 55% in size
#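 Chicken DT40 Tdp1-/- cells complemented with human TDP1, 400 cells/well, exposed to compounds plus 20 nM camptothecin for at least 48 h at 37 C; viability read as ATP content by CellTiter-Glo luminescence.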
# HT1080-NT tox: kills 2HG-producing HT-1080-NT fibrosarcoma cells | Potency, µM (doses to about 46.1 µM), for inactives: at the highest dose activity, negative = less viability, most hits filed as cytotoxic | HT-1080-NT fibrosarcoma viability, CellTiter-Glo ATP luminescence, 48 h | AID 686970 | actives 1.6% (n = 360,000);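 also: NT is the 2HG producing partner of a matched IDH1 knockdown line; potency is read from the fitted curve at half-maximal effect; 0% = DMSO-treated cells and -100% = media-only wells without cells; nearly all actives have a fitted effect of over 55% in size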
#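 Toxicity toward the 2HG-producing NT line was scored as %Activity, normalised to DMSO and no-cell wells, from CellTiter-Glo luminescence after 48 hours' treatment.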
# The depositor's hits bear a star; u = inconclusive; x = no result given; ! = not confirmed by another sample. Compounds with a hit are over-represented: about 19% of the library has one in this group of screens. Unless noted, calls follow the shape of the dose curve; as a rule, active = well fitted curve in the direction sought with a large enough effect; inconclusive = small, poorly fitted or top-dose-only effect, or another doubt; inactive = no such curve, though single readings can be large; an effect the other way counts as inactive or inconclusive. Unless noted, % is scaled to controls: 0 for no effect and ±100 for the full control effect.
SMILES,IL-1B inflam inh,HT1080 IDH1KD tx,DT40 TDP1 no CPT,TDP1 cell CPT,HT1080-NT tox
COc1ccc2cc(CN(C(=O)c3cc(C)nn3C)C3CC3)c(-c3ccc(Cl)cc3)nc2c1,x,x,u,-72%,x
CCN(CC)C(=O)[C@H]1C[C@H](CC(=O)NC(C)(C)C)C(=O)N2CCc3c([nH]c4cc(-c5ccco5)ccc34)[C@]12C,-8,0%,18µM*,23µM*,-5%
CC[N+](C)(C)c1ccc(/C=C/c2ccncc2)cc1,x,x,0.63µM*,0.71µM*,x
Cc1ccc(S(=O)(=O)N2CCOCC2)cc1NC(=O)CSc1ccc(Cl)cc1,-9,4%,u,u,6%
Cc1nc(Sc2nnnn2C2CC2)c2c(-c3ccccc3)csc2n1,x,x,11µM*,u,x
CC(C)(C)c1nnc2sc(SCC(=O)NCc3ccco3)nn2c1=O,7,2%,-6%,-18%,0%
CS(=O)(=O)c1ccc(-c2cc(NC=O)c3ncc(-c4ccc(F)cc4)n3c2)cc1,-14,u,23µM*,23µM*,u
COCCCn1c(=N)c(C(=O)NCc2cccnc2)cc2c(=O)n3cccc(C)c3nc21,x,x,u,-28%,x
O=Cc1ccc(F)c([B-](F)(F)F)c1,-4,-7%,-8%,5%,-2%
Cc1cccc(-c2nnc(NC(=O)c3ccc(Cl)cc3)o2)c1,66,u,10µM*,12µM*,u
O=C(C1=C(O)C(=O)N(Cc2ccco2)C1c1cccc(Cl)c1)c1ccco1 (stereo unspecified),17,-1%,3%,-15%,-8%
COC(=O)c1ccc(/C=N\NC(=O)c2c(C)nc3ccc(Cl)cn23)cc1,-4,-5%,10µM*,u,-11%
O=Nc1[nH]c(=O)c(/C=C(\O)c2ccccc2)nc1NO,-22,u,16µM*,u,u
C/C(=N\NC(=S)NCc1ccccc1)c1ccc(C#N)cc1,0,-2%,7%,-10%,3%
O=C1c2oc3ccccc3c(=O)c2C(c2ccc(Br)cc2)N1c1ccccn1 (stereo unspecified),x,x,-2%,5%,x
CCOC(=O)C1CCCN(C(=O)c2nn(-c3ccc(C)cc3)c(=O)n(C)c2=O)C1 (stereo unspecified),x,x,-5%,-15%,x
CCC(C)N1C(=O)S/C(=C/c2ccc3c(c2)n(C)c(=O)n3C)C1=O (stereo unspecified),0,-27%,23µM*,23µM*,-24%
COc1cccc(/C=N/Nc2nc(Nc3ccc([N+](=O)[O-])cc3)nc(N3CCCC3)n2)c1O,91,3.3µM*,5.8µM*,8.2µM*,9.2µM*
CCOC(=O)C(C)Sc1ccc2nnc(CCNS(=O)(=O)c3ccccc3)n2n1 (stereo unspecified),-20,13%,-26%,-14%,10%
CCCC(=O)Nc1ccc(NC(=O)c2ccccc2)nc1,-3,-7%,-11%,1%,-7%
CC(C)Oc1ccc(CNC(=O)c2ccc(NC(=O)c3nsc4ccccc34)cc2)cc1,x,x,18µM*,21µM*,x
Cc1ccc(C(=O)NNC2CC(=O)N(c3ccc4c(c3)OCCO4)C2=O)cc1 (stereo unspecified),17,-5%,1%,-15%,-7%
COc1ccc(C2NN=C(c3ccc(C)cc3)S2)cc1 (stereo unspecified),-23,15%,u,-28%,12%
Cc1nn(C)cc1CNc1nc(C)c(-c2ccn(CC3COc4ccccc4O3)n2)s1 (stereo unspecified),x,x,21µM*,u,x
Cc1ccc(C)c(NC(=O)CSc2nccn2Cc2ccco2)c1,18,9%,10%,-26%,16%
SMILES,IL-1B inflam inh,HT1080 IDH1KD tx,DT40 TDP1 no CPT,TDP1 cell CPT,HT1080-NT tox
O=S(=O)(c1ccccc1)c1nc(-c2cccc(Cl)c2)oc1NCc1ccccc1,x,x,26µM*,u,x
COc1ccc(-c2cc(C(F)(F)F)nc(SCCC(=O)Nc3ccc(OC)c(OC)c3)n2)cc1,x,x,15µM*,13µM*,x
COc1cc(NC(=O)CC(C)n2nc(C)cc2C)cc(OC)c1 (stereo unspecified),x,x,-29%,-2%,x
COc1ccc(CCn2c(=O)c3cccnc3n(CC(=O)Nc3ccc(C)c(F)c3)c2=O)cc1OC,x,x,21µM*,4.1µM*,x
Cc1ccccc1OCC(O)Cn1c2ccccc2c2ccccc21 (stereo unspecified),-85*,u,u,u,u
O=C(Cn1c(NCCO)nc2ccccc21)Nc1cccc(S(=O)(=O)N2CCCC2)c1,22,-1%,10µM*,u,-8%
CC(=Nc1ccccc1)C1=C(O)C(Cc2cccc(F)c2)NC1=O (stereo unspecified),71,u,0.1µM*,0.0058µM*,0.026µM*
COC(OC)c1ccc(C#N)c(=O)[nH]1,8,-1%,4%,-13%,0%
COc1ccc(C(=O)NC(=S)Nc2ccc(N3CCOCC3)cc2)cc1Cl,-14,-29%,21µM*,u,-30%
O=C(/C=C/[C@H]1O[C@@H](n2cnc3c(NC(=O)c4ccccc4)ncnc32)[C@H](O)[C@@H]1O)NC1CCCCC1,-1,15%,-2%,-14%,21%
O=C(CCCN1C(=O)/C(=C\c2cccc(Br)c2)SC1=S)Nc1cccnc1,-51*,13µM*,15µM*,u,16µM*
Cc1ccccc1Cn1c(C)nc2ccccc21,-5,u,5.8µM*,u,-21%
CCc1ccc(S(=O)(=O)c2nnn3c2nc(NC2CCCC2)c2sccc23)cc1,x,x,u,23µM*,x
COc1cccc(CNC(=O)c2c(OC)cc(=O)n3c2CCN(C(=O)c2ccc(C)s2)CC3)c1,x,x,-2%,10%,x
CCC(=O)Nc1cccc(-n2nnnc2SCC(=O)c2ccc(C)c(C)c2)c1,-92*,u,u,u,-8%
Cc1ccc(Nc2nc(N)c3ccccc3n2)cc1Cl,-97*,0%,u,15µM*,-4%
Cc1ccc2c(c1)nnn2C1CCN(S(=O)(=O)c2ccc(C(=O)N3C(C)CCCC3C)cc2)CC1 (stereo unspecified),-67*,-23%,9.2µM*,9.2µM*,u
CC(=O)N(c1ccc(Cl)cc1)c1cn(C(C)=O)c2ccccc12,-15,-8%,-28%,4%,-11%
CCCn1c(N)cc(=O)n(C)c1=O,1,7%,-4%,0%,9%
